Pf growth 48h: Primary qHTS for delayed death inhibitors of the malarial parasite plastid, 48 hour incubation; hit rate 5.9% among 310,000; Potency, µM (series often up to 28.7 µM), without a hit: top-dose activity change, negative = inhibition, hits mostly inhibitors; P. falciparum luciferase growth in erythrocytes, 48 h; note: % is set by controls: 0 for no effect and ±100 for the full control effect
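Luciferase-expressing parasites in RBCs, 2% Hct / 0.1% parasitemia final; RPMI 1640 + 0.5% Albumax; 37 C, 5% CO2, one generation; luminescence read-out, lower signal = inhibition.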
SARS PLpro yeast: qHTS of Yeast-based Assay for SARS-CoV PLP | AID 485353, 2010 | hit rate 0.19% among 330,000 | Potency, µM (doses to about 32.9 µM), inactives show at the highest dose activity, positive = growth rescue, most hits filed as activators | S. cerevisiae expressing SARS-CoV PLpro, growth rescue; calls by dose curve; note: 0% is about no effect; nearly all actives have a fitted effect of over 55% in size
Pf growth 96h: Primary qHTS for delayed death inhibitors of the malarial parasite plastid, 96 hour incubation. P. falciparum luciferase reporter growth, 96 h. Potency, µM (series often up to 28.7 µM), for the others: at the highest dose activity change, negative = inhibition, actives largely listed as inhibitors. hit rate 6.9% among 320,000; note: % is set by controls: 0 for no effect and ±100 for the full control effect
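P. falciparum expressing integrated firefly luciferase grown in erythrocytes (2% hematocrit, 0.05% parasitemia final) with compounds for 96 hours at 37 C, 5% CO2. Growth inhibition read as loss of luminescence after adding luciferase detection reagent.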
Sm TGR inh: qHTS Assay for the Inhibitors of Schistosoma Mansoni Peroxiredoxins | Potency, µM (series often up to 114 µM), for the others: top-dose activity change, negative = inhibition, most hits filed as inhibitors | Schistosoma mansoni thioredoxin glutathione reductase (TGR), Q962Y6 | hit rate 3% among 360,000 | AID 485364, 2010 | purified TGR, DTNB reduction, TNB absorbance 405 nm; note: % is set by controls: 0 for no effect and ±100 for the full control effect; nearly all actives have a fitted effect of over 60% in size
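First, TGR (20 nM dispensed) and NADPH were mixed with compound. Second, a 15 min room-temperature incubation followed. Third, further NADPH and then DTNB were added to start the reaction. Finally, TNB absorbance was monitored kinetically.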
The depositor's hits bear a star; u = inconclusive; x = not tested or not shown; [ ] = dose if it differs, or a comment. A selection: hits, their analogues and other compounds. The true share with any hit is near 12%. Unless noted, calls come from the whole dose curve; as a rule, active = well fitted curve in the direction sought with a large enough effect; inconclusive = small, poorly fitted or top-dose-only effect, or another doubt; inactive = no such curve, though single readings can be large; an effect the other way counts as inactive or inconclusive. Potency is the fitted concentration of half-maximal effect.

SMILES | Pf growth 48h | SARS PLpro yeast | Pf growth 96h | Sm TGR inh
CCc1ccccc1Nc1sc(C(=O)c2ccccc2)c(N)c1S(=O)(=O)c1ccccc1 | x | x | x | -14.6%
Cc1cn2c(=O)c(S(=O)(=O)NCc3ccc(F)cc3)c(C)nc2s1 | x | x | x | 4.6%
Cc1nn(CCCC(=O)Nc2ccccc2C(F)(F)F)c(=O)c2c1sc1ccccc12 | x | x | x | -2.9%
CC(=O)c1cccc(NC(=S)NC(=O)c2cccc(C)c2)c1 | 141.3% | -11.3% | 11.5% | 28.2µM*
COCC(C)n1c(COc2ccccc2F)nnc1SCC(=O)Nc1oc(C)c2c(C)n[nH]c(=O)c12 (stereo not drawn) | 1.2% | 4.8% | 14.3% | 25.1µM*
CCc1cc(=O)oc2cc(C)cc(OCC(=O)N3CCC(C(=O)NC(C)C)(c4ccccc4)CC3)c12 | 10.4µM* | -6.4% | 10.4µM* | -4.9%
Cc1ccc2cc(CN(Cc3ccco3)C(=O)NC3CCCCC3)c(=O)[nH]c2c1C | 11.7µM* | -13.6% | -14.4% | -3.5%
N=c1c2c(-c3ccccc3)c(-c3ccccc3)n(Cc3ccco3)c2ncn1Cc1ccco1 | 3.7µM* | -6.3% | u | u
CCCOc1ccc(-c2nnc(-c3ccco3)o2)cc1 | -20.4% | 10.8% | 11.7µM* | 11.6%
Cc1cc(N)ccc1-n1c(C)ccc1C | 7.38µM* | -13.7% | 10.9% | u
FC(F)(F)C1=Nc2cccc3cccc(c23)N1 | 58.5% | 0.4% | 28.9% | 17.8µM*
N#CC1=C(N)OC2=C(C(=O)CC(c3ccco3)C2)C1c1ccc(OCc2c(F)cccc2Cl)cc1 (stereo not drawn) | u | -3.7% | 26.2% | -6.9%
CC1(C(=O)Nc2ccccc2)Cc2ccccc2C(=O)O1 (stereo not drawn) | 0.6% | 0.0% | 9.28µM* | x
Cc1nc2sc(C(=O)O)c(N)c2c2c1COC(C)(C)C2 | u | 1.7% | 36.5% | 0.0%
CCOc1ccccc1NC(=O)CSc1nnc(-c2cnccn2)n1C | -0.6% | -2.2% | 1.85µM* | -26.3%
CC1CCCC(NC(=O)CN2CCN(S(=O)(=O)c3cccs3)CC2)C1C (stereo not drawn) | u | 1.6% | -16.7% | -11.2%
Cc1ccc(OCC(=O)Nc2cc(-c3nn4c(C)nnc4s3)ccc2C)cc1 | u | -0.5% | 7.38µM* | -8.3%
COc1ccc(/C(O)=C2\C(=O)C(=O)N(c3cc(C)on3)C2c2cccc(OC)c2OC)cc1C (stereo not drawn) | u | -6.2% | -2.3% | -3.6%
N=c1c(C(=O)NCc2ccc(F)cc2)cc2c(=O)n3ccccc3nc2n1CCCN1CCOCC1 | 1.65µM* | u | 2.62µM* | 0.0%
CS(=O)(=O)N(CC(=O)N1CCCC1)c1ccc(Cl)cc1 | 5.0% | 15.0% | u | u
CN(C(=O)CC1C(=O)NCCN1C/C=C/c1ccccc1)C1CCOCC1 (stereo not drawn) | -0.1% | 0.9% | u | -18.9%
Cc1ccc2c(c1)c1c(c(=O)n(-c3ccccc3C)c(=O)n1CC(=O)NCc1ccccc1)n2C | x | x | x | -0.6%
O=C(Nc1nc(-c2ccccn2)cs1)c1ccco1 | u | 0.9% | u | 31.6µM*
Cc1nc(SCc2ccc(O)c([N+](=O)[O-])c2)c([N+](=O)[O-])[nH]1 | -9.7% | 0.4% | u | 39.8µM*
O=S1(=O)N(CCN2CC=C(c3c[nH]c4cc(F)ccc34)CC2)c2cccc3c2N1CCC3 | 1.17µM* | -4.8% | 0.928µM* | 0.3%
SMILES | Pf growth 48h | SARS PLpro yeast | Pf growth 96h | Sm TGR inh
CN1C(=O)C(O)N=C(c2ccccc2)c2ccccc21 (stereo not drawn) | 1.8% | -1.0% | 20.1% | 5.2%
CSc1ncc(C(=O)Nc2ccc(Cl)cc2)c(C)n1 | 8.1% | -1.2% | 30.7% | 31.1%
CSc1ncc(C(=O)Nc2cccc(Cl)c2C)c(C)n1 | -19.3% | -0.9% | -10.7% | 4.0%
COc1ccc([C@@H]2[C@@H]3C(=O)N(C(C)(C)C)C(=O)[C@@H]3[C@]3(Cc4ccccc4)C(=O)N(c4ccc(C(F)(F)F)cc4)C(=O)N23)cc1 | u | -3.8% | 5.86µM* | -8.9%
COc1ccc(NC(=O)c2ccc(-c3ccc([N+](=O)[O-])cc3)o2)cc1 | 18.3% | -4.7% | -15.2% | u
O=C(Cn1nc(-c2ccccc2)c2ccccc2c1=O)NN1CCOCC1 | 14.7µM* | 1.1% | 0.0% | 1.5%
CCN(CC)CCn1c(=N)n(CC(O)COc2ccccc2)c2ccccc21 (stereo not drawn) | 3.29µM* | -0.3% | 2.33µM* | 13.1%
Clc1ccc(C(Cn2ccnc2)OCc2c(Cl)cccc2Cl)c(Cl)c1 (stereo not drawn) | 2.33µM* | x | 2.94µM* | 0.6%
O=S1(=O)CCOC(CO)CN1Cc1ccc(Cl)c(Cl)c1 (stereo not drawn) | x | 25.2% | x | x
O=C(NCC(c1ccco1)N1CCCCC1)c1cccs1 (stereo not drawn) | x | 6.0% | x | x
COCCn1nnnc1C(c1ccc(O)c(OC)c1)N1CCc2ccccc2C1 (stereo not drawn) | 13.9% | 1.6% | 45.6% | 0.355µM*
Cc1cccc(OCCCC(=O)Nc2ccc(S(=O)(=O)Nc3ncccn3)cc2)c1C | 5.6% | 2.2% | 2.08µM* | 13.7%
O=C(CCC1N=C2c3ccccc3N=C(SCc3ccccc3Cl)N2C1=O)NCCc1ccccc1 (stereo not drawn) | x | x | x | 2.9%
CNCC(O)Cn1c2c(c3ccccc31)CCCC2 (stereo not drawn) | 10.4µM* | 0.7% | 11.2% | x
CCc1ccc(CNC(=O)c2sc3ncnc(N(C)C4CCCCC4)c3c2C)cc1 | x | x | x | 7.7%
COC(=O)Nc1ccc(S(=O)(=O)N2CCCCC2C(=O)NCc2ccco2)cc1 (stereo not drawn) | x | -16.8% | -25.3% | -8.6%
CCOC(=O)N1CCN(C(=O)c2cc3ccccc3o2)CC1 | 9.3% | 24.7% | 41.0% | -8.4%
CCCCn1c(=O)[nH]c(=O)c2c1nc(-c1ccc(-c3ccccc3Br)o1)n2CCOC | 14.1% | 2.4% | -3.9% | u
CCCc1nn2c(=O)cc(COC(=O)c3ccccc3NC(=O)c3ccc(OCC)cc3)nc2s1 | x | x | x | 0.1%
CCC(=O)N1CCc2cc(Br)cc(S(=O)(=O)N3CCN(c4ccccc4OC)CC3)c21 | x | x | x | 5.7%
O=C(O)[C@H](CC(=O)N1C[C@H]2CCCC[C@H]2C1)Cc1ccccc1 | -10.7% | x | 5.8% | x
CCc1ccccc1OC[C@@H](O)CN[C@H]1CCCc2ccccc21 | 1.85µM* | x | 1.65µM* | -2.2%
COC(=O)[C@@H]1CC[C@H](C)[C@@H](c2ccc(C)cc2)N1C(=O)c1ccc(/C=N/OCC[C@@H]2C=C[C@H](OC(C)=O)[C@@H](COC(C)=O)O2)cc1 | u | 20.0% | 10.4µM* | u
CCN1CC=C2C(C#N)=C(N)C(C#N)(C#N)C(c3cc(Cl)ccc3Cl)C2C1 (stereo not drawn) | 8.28µM* | -9.0% | 0.0% | u
